Mtb bLac sens – beta-lactam sensitization of Mtb H37Rv, H37Rv. inhibition, % at 25 µM. M. tuberculosis H37Rv growth with meropenem, percent inhibition. hit rate 0.27% among 330,000;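 further: growth measured after seven days incubation then overnight dye step; 0% = bacteria only wells and 100% = bacteria with antibiotic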
RecA splice inh – Mtb RecA intein splicing inhibitors, primary screen, biochemical, fluorescence, HTS. inhibition, % (test concentration not listed). cell-free RecA intein splicing. hit rate 0.75% among 290,000. Protein RecA (Mycobacterium tuberculosis (strain ATCC 25618 / H37Rv)), P9WHJ3; in the data active means inhibition above about 30%;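 further: 0% = vehicle wells and 100% = reference inhibitor control wells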
Target sequence (P9WHJ3 whole entry, looked up, canonical isoform): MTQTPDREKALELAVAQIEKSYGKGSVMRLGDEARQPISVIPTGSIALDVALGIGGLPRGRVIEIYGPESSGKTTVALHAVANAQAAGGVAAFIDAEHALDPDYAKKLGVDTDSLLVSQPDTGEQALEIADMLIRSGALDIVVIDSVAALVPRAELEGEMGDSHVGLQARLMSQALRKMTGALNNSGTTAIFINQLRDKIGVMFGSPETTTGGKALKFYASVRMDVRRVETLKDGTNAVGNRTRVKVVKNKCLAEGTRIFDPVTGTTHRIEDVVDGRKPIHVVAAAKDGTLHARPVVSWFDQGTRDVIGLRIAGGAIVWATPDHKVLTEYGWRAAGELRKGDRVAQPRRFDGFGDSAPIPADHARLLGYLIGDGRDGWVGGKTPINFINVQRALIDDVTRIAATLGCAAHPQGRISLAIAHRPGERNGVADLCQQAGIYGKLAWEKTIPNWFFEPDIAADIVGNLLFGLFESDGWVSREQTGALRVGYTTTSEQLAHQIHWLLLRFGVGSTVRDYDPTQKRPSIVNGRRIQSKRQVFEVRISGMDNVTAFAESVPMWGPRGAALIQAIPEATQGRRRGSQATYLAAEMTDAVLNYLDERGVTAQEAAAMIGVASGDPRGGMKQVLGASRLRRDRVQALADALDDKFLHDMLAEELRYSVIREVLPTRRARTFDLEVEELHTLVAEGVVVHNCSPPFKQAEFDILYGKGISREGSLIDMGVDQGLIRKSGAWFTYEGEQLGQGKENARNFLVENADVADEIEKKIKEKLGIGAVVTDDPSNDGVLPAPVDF
BJeLR viability – MLPCN primary cell-based screen for lethality selective to Ras in HRASV12 cells; hit rate 0.17% among 300,000; BJeLR (HRASV12) viability, CellTiter-Glo ATP luminescence, 48 h; inhibition, % (no concentration beside the values); in the data active means inhibition above about 50%
Mtb BioA inh – M. tuberculosis BioA enzyme inhibitors, primary screen, biochemical, plate reader, single point, HTS; purified M. tuberculosis BioA enzyme; inhibition, % at 9.99 µM; hit rate 0.096% among 360,000; AID 602481, 2012; in the data active means inhibition above about 40%
CCHF vOTU inh – CCHFV vOTU protease inhibitors, primary screen, biochemical, Pep-AMC substrate, fluorescence; inhibition, % at 11.5 µM; hit rate 0.55% among 370,000; Crimean-Congo hemorrhagic fever virus L polyprotein viral ovarian tumor (vOTU) protease …; in the data active means inhibition above about 30%; further: 0% = vehicle wells with enzyme and 100% = no enzyme wells
Yp Topo-I inh – Yersinia pestis topoisomerase I inhibitors, primary screen, biochemical, cleavage product accumulation, plate reader, single point. hit rate 0.064% among 360,000. DNA topoisomerase I (Yersinia pestis CO92). Y. pestis Topo-I cleavage product accumulation. activity, % at 10 µM. AID 504884, 2011; in the data active means activity above about 50%, passing the limit was not always enough
GFP chromo cs – counter-screen: blocks GFP chromophore formation, dose response, counter-screen, biochemical, fluorescence, homogeneous. shares compounds with RecA splice inh. cell-free GFP chromophore formation. EC50, µM. hit rate 83% among 2,100
* = called active by the depositor; / = not tested or not shown. A selection: hits, their analogues and other compounds. The true share with any hit is near 1.1%. Unless noted, how the calls were made is not given here.

SMILES	Mtb bLac sens	RecA splice inh	BJeLR viability	Mtb BioA inh	CCHF vOTU inh	Yp Topo-I inh	GFP chromo cs
CC(=O)Nc1ccc(OC(=O)c2ccco2)cc1	1	33*	0	/	29	1	>38
C[C@H]1CN([C@@H](C)CO)C(=O)Cc2cc(NC(=O)Nc3ccc(C(F)(F)F)cc3)ccc2O[C@@H]1CN(C)C(=O)Nc1cccc2ccccc12	/	/	/	-7	/	/	/
Oc1ccc(O)c(Cc2nc3ccccc3s2)c1	-2	31*	13	/	-7	2	>38
CCOC(=O)N1C(=O)[C@](c2ccc(Cl)cc2)(C(C)C)N1C(=O)OCC	6	34*	-4	0	4	29	3.5*
CC(C)(Oc1ccc(Cl)cc1)C(=O)NC1=NN(c2ccccc2)C(=O)C1	3	12	-3	/	5	-4	/
COc1ccc(NC(=O)N(C)C[C@@H]2Oc3c(NS(=O)(=O)c4ccc(C)cc4)cccc3C(=O)N([C@@H](C)CO)C[C@H]2C)cc1	/	/	/	1	/	/	/
O=C1CC(NC(=O)C(F)(F)F)=NN1c1ccccc1	-4	90*	3	/	18	2	16*
CCNC(=O)c1ccccc1-c1nc(-c2ccccc2)no1	2	30*	-7	-1	12	2	>38
COc1ccc(N(C(=O)CCl)C(C(=O)NCCc2ccccc2)c2cccs2)cc1Cl (stereo unspecified)	88	77*	139*	/	12	21	0.96*
O=C1C=C(Nc2ccc(F)cc2)c2ccccc2C1=O	99	/	/	1	22	2	/
COc1ccc(C)cc1NC(=O)C(c1ccccc1)N1CCN(CC(=O)N2CCOCC2)CC1 (stereo unspecified)	/	/	/	-4	-6	-1	/
CC(C)c1[nH]nc2c1C1(CCN(Cc3ccccc3)CC1)C(C#N)=C(N)O2	1	68*	2	/	3	6	21*
CN(C)CCCNC(=O)C[C@@H]1CC[C@H]2[C@@H](COc3ccc(NS(C)(=O)=O)cc3C(=O)N2C)O1	/	/	/	-1	/	/	/
O=C(Oc1ccc(N2C(=O)CCC2=O)cc1)c1ccco1	-9	31*	11	1	0	-3	0.61*
O=C(CSC1=NCCS1)Nc1nc2ccccc2s1	8	28	2	0	-4	2	/
O=C(O)c1ccccc1-c1ccccc1C(=O)Nc1ccc(-c2nc3cc(Cl)ccc3o2)cc1	56	36*	2	/	7	0	17*
[O-]C1=N/[N+](=C/c2ccc(Cl)cc2)CC1	-11	73*	-1	-2	4	5	29*
C[C@H](CO)N1C[C@H](C)[C@H](CN(C)C(=O)Nc2ccc(C(F)(F)F)cc2)OCCCC[C@H](C)Oc2ccc(NC(=O)Nc3ccccc3)cc2C1=O	/	/	/	-2	/	/	/
O=C(C(Sc1ccccc1)c1ccc(Br)cc1)N1CCOCC1 (stereo unspecified)	-3	-4	-1	0	17	14	/
N#CC1=C(N)N(c2ccccc2)C(c2ccccc2)C1(C#N)C#N (stereo unspecified)	19	43*	2	/	-4	-4	31*
COc1ccc(NC(=O)Nc2ccc3c(c2)C(=O)N([C@@H](C)CO)C[C@@H](C)[C@@H](CN(C)C(=O)Cc2ccccc2)OCCCC[C@@H](C)O3)cc1	/	/	/	-1	/	/	/
COc1cccc(N(C(=O)CCl)C(C(=O)NCCc2ccccc2)c2cccs2)c1 (stereo unspecified)	65	73*	72*	-1	-12	13	3.3*
O=C(CCNc1cccc(F)c1)c1cccc([N+](=O)[O-])c1	33	32*	12	/	10	-5	>38
COc1ccc(N(C(=O)Cc2cccs2)C(C(=O)NC2CCCC2)c2ccncc2)cc1 (stereo unspecified)	-9	-5	7	0	-1	15	/
C/C(CC(=O)NC1CCCC1)=N\NC(=O)Cc1cccs1	-5	-1	-7	-2	5	-9	/
COc1ccccc1CNC(=O)C[C@H]1C=C[C@@H](NC(=O)CN(C)C)[C@H](CO)O1	/	/	/	0	/	/	/

Compound activity from PubChem BioAssay.
